Data as given in the supplement of paper PMC10849652.
Targets with a hit are over-represented here; the source holds about 7,900 in all. About 0.6% of all pairs of compound and target were hits. Unmarked numbers belong to inactive results.

Each target was assayed with O=C(O)c1ccc2c(c1)nc(Nc1cccc(Cl)c1)c1ccncc12 [silmitasertib] (assay: log2 fold change, soluble protein after heating vs DMSO (PISA); higher = thermal stabilisation; K562 cells, 10 uM, 30 min; active = over 0.2 and 3.5 SD of the protein, either way, in both replicates (recomputed)).
Outline: (§1)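 Soluble protein was defined as the supernatant after 21,000xg for 90 min. It came from K562 cells at 2×10^6 cells/mL given 10 μM compound for 30 min, heated in aliquots for 3 min across 48°C-58°C, pooled, and extracted in PBS with 0.5% NP-40 at 4°C, and was quantified by TMTpro 16plex LC-MS/MS with equalised channel sums. Thermal stability against control samples, from duplicates, is reported as log2 fold change.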

UniProt Q9P0T7, sequence (Q9P0T7 whole entry, looked up): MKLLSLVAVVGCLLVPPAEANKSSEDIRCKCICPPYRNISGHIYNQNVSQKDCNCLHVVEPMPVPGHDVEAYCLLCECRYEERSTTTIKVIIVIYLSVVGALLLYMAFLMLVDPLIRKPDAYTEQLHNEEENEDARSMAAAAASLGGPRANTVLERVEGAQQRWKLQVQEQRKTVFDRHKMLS
UniProt Q99986, sequence (Q99986 whole entry, looked up): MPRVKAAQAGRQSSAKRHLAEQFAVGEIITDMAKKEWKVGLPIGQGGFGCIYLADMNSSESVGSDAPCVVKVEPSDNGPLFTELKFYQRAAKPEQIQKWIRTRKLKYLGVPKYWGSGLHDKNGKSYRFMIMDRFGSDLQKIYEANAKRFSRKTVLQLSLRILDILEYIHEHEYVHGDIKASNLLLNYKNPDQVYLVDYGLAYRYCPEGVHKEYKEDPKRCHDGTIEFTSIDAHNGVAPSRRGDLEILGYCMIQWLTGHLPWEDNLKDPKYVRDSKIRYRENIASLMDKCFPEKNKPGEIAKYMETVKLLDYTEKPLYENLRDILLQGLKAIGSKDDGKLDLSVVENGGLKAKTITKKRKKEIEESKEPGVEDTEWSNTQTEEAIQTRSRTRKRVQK
UniProt Q92973, sequence (Q92973 whole entry, looked up): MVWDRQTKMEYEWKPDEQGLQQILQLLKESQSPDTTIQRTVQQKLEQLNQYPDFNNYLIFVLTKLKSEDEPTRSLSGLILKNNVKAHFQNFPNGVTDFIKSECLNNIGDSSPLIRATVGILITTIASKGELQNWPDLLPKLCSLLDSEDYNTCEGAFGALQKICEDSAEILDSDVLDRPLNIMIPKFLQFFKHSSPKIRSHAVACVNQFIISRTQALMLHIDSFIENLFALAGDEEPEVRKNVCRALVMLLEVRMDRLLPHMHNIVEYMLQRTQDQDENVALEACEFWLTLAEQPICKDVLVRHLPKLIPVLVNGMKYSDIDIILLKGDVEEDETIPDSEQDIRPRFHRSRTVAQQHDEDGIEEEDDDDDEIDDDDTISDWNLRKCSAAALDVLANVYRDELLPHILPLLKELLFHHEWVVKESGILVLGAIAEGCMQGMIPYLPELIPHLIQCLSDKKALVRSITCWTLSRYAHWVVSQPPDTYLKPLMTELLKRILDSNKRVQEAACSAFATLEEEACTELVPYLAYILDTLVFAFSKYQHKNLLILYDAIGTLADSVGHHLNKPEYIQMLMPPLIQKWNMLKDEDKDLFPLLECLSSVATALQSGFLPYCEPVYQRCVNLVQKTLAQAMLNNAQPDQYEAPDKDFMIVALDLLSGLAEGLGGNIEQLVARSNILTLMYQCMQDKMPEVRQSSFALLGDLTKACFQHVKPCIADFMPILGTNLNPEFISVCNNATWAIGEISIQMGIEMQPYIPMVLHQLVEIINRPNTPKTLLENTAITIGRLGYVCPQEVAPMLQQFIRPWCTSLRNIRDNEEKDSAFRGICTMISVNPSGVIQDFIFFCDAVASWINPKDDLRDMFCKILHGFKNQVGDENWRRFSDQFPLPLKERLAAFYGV
UniProt Q5VIR6, sequence (Q5VIR6 whole entry, looked up): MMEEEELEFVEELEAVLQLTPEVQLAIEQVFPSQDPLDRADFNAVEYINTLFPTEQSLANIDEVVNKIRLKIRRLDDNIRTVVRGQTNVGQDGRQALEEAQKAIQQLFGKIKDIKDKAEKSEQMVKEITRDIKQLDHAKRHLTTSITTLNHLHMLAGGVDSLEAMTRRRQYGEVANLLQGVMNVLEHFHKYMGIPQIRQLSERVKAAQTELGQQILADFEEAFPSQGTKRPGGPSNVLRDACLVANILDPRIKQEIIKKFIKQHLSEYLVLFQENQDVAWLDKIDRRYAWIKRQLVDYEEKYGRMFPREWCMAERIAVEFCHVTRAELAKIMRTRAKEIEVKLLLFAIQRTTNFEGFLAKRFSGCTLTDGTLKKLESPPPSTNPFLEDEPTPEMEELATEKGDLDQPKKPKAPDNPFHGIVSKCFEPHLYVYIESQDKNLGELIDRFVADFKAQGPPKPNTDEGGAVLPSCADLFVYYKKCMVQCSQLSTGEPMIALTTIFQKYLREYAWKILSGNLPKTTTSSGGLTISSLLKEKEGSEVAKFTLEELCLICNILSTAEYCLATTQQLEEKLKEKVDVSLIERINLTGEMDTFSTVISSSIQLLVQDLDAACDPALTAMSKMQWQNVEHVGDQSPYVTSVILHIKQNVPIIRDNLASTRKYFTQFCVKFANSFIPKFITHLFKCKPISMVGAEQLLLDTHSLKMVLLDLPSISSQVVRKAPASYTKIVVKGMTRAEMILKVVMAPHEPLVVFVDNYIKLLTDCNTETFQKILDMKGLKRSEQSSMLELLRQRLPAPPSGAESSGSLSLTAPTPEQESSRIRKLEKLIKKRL
UniProt Q9UGM6, sequence (Q9UGM6 whole entry, looked up): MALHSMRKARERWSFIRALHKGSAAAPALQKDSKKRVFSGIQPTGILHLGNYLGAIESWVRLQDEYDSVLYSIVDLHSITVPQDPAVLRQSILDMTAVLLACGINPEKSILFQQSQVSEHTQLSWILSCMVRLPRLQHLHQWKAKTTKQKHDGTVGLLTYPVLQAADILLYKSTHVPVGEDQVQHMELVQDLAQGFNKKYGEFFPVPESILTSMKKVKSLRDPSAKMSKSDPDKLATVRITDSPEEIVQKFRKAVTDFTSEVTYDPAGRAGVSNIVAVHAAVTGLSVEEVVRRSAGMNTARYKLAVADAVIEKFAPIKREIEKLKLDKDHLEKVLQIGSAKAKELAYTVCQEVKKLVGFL
UniProt Q01081, sequence (Q01081 whole entry, looked up): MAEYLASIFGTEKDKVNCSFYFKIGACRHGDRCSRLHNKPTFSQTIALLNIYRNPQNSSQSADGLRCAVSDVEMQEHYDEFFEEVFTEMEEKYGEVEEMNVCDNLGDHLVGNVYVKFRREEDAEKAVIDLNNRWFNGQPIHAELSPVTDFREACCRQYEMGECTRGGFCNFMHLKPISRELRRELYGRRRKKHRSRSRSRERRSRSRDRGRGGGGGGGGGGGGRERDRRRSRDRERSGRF
UniProt Q16763, sequence (Q16763 whole entry, looked up): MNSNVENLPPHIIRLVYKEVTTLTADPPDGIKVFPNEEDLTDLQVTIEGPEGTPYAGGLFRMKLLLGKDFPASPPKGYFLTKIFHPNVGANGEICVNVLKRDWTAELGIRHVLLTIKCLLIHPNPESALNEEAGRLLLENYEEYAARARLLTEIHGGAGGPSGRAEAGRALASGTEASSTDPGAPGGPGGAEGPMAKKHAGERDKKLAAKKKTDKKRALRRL
UniProt Q99816, sequence (Q99816 whole entry, looked up): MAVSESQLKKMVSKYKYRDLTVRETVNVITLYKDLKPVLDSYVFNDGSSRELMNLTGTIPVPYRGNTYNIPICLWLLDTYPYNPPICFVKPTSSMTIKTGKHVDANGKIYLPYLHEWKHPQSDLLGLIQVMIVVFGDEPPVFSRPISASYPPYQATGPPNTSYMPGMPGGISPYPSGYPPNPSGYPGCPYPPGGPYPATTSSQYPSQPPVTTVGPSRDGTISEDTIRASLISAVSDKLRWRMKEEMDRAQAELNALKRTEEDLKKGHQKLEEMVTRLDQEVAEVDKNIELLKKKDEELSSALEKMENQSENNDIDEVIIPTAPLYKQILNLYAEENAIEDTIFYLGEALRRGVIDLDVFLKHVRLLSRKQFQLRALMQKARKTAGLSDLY
UniProt Q9BZI7, sequence (Q9BZI7 whole entry, looked up): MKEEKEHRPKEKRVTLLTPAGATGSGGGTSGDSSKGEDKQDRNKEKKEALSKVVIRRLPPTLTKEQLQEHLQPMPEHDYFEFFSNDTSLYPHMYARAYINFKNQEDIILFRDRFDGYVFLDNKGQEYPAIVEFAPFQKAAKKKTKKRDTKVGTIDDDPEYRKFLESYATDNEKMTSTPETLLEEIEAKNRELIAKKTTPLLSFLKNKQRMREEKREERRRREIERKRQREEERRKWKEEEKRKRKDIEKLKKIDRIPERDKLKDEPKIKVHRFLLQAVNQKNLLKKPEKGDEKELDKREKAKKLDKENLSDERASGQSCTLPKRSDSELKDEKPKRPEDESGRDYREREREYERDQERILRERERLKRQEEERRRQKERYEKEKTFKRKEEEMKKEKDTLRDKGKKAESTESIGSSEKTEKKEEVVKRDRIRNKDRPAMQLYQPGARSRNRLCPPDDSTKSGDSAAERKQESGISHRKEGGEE
UniProt P13010, sequence (P13010 whole entry, looked up): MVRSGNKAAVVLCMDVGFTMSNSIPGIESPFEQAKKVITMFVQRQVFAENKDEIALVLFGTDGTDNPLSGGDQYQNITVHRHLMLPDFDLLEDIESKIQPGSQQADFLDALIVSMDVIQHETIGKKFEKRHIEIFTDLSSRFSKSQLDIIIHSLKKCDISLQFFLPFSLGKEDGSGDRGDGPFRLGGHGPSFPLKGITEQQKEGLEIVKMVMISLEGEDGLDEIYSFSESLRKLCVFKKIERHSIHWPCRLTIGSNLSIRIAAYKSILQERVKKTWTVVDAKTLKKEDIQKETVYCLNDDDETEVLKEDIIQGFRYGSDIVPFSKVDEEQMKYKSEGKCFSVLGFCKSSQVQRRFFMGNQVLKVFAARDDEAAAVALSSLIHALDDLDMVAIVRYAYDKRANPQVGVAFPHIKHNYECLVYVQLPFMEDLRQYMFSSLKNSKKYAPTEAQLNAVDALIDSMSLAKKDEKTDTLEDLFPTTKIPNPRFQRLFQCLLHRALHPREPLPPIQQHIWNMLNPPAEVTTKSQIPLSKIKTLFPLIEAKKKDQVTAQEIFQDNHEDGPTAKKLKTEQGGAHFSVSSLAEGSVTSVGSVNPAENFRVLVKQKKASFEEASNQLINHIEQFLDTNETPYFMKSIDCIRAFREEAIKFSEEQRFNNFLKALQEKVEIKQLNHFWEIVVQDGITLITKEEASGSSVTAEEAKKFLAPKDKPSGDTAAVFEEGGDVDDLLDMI
UniProt Q9UL33, sequence (Q9UL33 whole entry, looked up): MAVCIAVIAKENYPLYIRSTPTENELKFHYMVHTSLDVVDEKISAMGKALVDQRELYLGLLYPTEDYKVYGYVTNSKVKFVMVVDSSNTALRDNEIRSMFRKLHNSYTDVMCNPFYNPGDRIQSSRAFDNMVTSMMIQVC
UniProt Q8N4H5, sequence (Q8N4H5 whole entry, looked up): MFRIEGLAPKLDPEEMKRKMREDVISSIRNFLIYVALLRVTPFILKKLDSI

| Target | log2 fold change |
| --- | --- |
| VRK1 (UniProt Q99986) | -0.028 |
| UBE2S (UniProt Q16763) | 0.069 |
| XRCC5 (UniProt P13010) | 0.019 |
| TMEM9 (UniProt Q9P0T7) | -0.044 |
| TRMT10A (UniProt Q8TBZ6) | -0.023 |
| TNPO1 (UniProt Q92973) | 0.025 |
| WARS2 (UniProt Q9UGM6) | 0.07 |
| VPS53 isoform 4 (UniProt Q5VIR6) | 0.063 |
| TSG101 (UniProt Q99816) | 0.025 |
| U2AF1 isoform 2 (UniProt Q01081) | -0.034 |
| UPF3B (UniProt Q9BZI7) | 0.149 |
| VPS50 (UniProt Q96JG6) | 0.06 |
| TTC38 (UniProt Q5R3I4) | -0.156 |

The targets below were run with O=C1NC(=O)C(c2cnc3ccccn23)=C1c1cn2c3c(cc(F)cc13)CN(C(=O)N1CCCCC1)CC2 in the same assay as above.
Outline: as §1

| Target | log2 fold change |
| --- | --- |
| TRAPPC2L (UniProt Q9UL33) | -0.047 |
| UGDH (UniProt O60701) | -0.31 (active) |
| WDR7 (UniProt Q9Y4E6) | 0.119 |
| TOMM5 isoform 2 (UniProt Q8N4H5) | -0.158 |
| USP7 (UniProt Q93009) | -0.037 |
| TYW1 (UniProt Q9NV66) | -0.141 |
| UBR2 (UniProt Q8IWV8) | 0.044 |
| TMEM161A (UniProt Q9NX61) | -0.009 |
| XPNPEP1 isoform 3 (UniProt Q9NQW7) | -0.02 |
| XRCC6 (UniProt P12956) | -0.119 |
| TNPO2 (UniProt O14787) | -0.04 |
| TRMT10C (UniProt Q7L0Y3) | -0.075 |
| UHRF1BP1L (UniProt A0JNW5) | -0.052 |
| TUBA4A (UniProt P68366) | -0.059 |
| USP3 (UniProt Q9Y6I4) | -0.066 |
| WBP4 (UniProt O75554) | 0 |
| VTA1 (UniProt Q9NP79) | -0.076 |
| UBE3D (UniProt Q7Z6J8) | -0.032 |

| Target | log2 fold change |
| --- | --- |
| VPS16 (UniProt Q9H269) | 0.122 |
| TXNRD1 (UniProt Q16881) | -0.122 |
| TMEM177 (UniProt Q53S58) | 0.048 |
| WDCP (UniProt Q9H6R7) | -0.033 |
| TMEM223 (UniProt A0PJW6) | 0.05 |
| VRK1 (UniProt Q99986) | -0.138 |
| UBE2S (UniProt Q16763) | -0.106 |
| XRCC5 (UniProt P13010) | -0.096 |
| TMEM9 (UniProt Q9P0T7) | -0.031 |
| TRMT10A (UniProt Q8TBZ6) | 0.007 |
| TNPO1 (UniProt Q92973) | -0.021 |
| WARS2 (UniProt Q9UGM6) | 0.01 |
| VPS53 isoform 4 (UniProt Q5VIR6) | -0.066 |
| TSG101 (UniProt Q99816) | -0.103 |
| U2AF1 isoform 2 (UniProt Q01081) | -0.039 |
| UPF3B (UniProt Q9BZI7) | 0.245 |
| VPS50 (UniProt Q96JG6) | 0.037 |
| TTC38 (UniProt Q5R3I4) | 0.042 |
